Most compounds without a hit are left out; they make up all but 8.7% or so of the library.
Pf growth 96h – P. falciparum growth inhibition at 96 hour, primary screen for plastid delayed-death inhibitors. P. falciparum luciferase reporter growth, 96 h. Potency, µM (titrated, usually from 28.7 µM), without a hit: at the top dose activity change, negative = inhibition, most hits filed as inhibitors. hit rate 6.9% among 320,000
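Erythrocytes infected with luciferase-expressing P. falciparum were dispensed at 2% hematocrit and 0.05% parasitemia (final), then incubated with compounds 96 hours at 37 C in 5% CO2. Luminescence after detection reagent addition reported growth.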
AMA1 RON2 block – AMA1-RON2 (P. falciparum) interaction inhibition | AlphaScreen AMA1-biotinylated RON2 peptide binding | Potency, µM (top dose mostly 58.2 µM), for the others: at the top dose activity change, negative = inhibition, most hits filed as inhibitors | hit rate 0.2% among 360,000;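 note: 0% = vehicle wells and -100% = peptide control; nearly all actives have a fitted effect of over 45% in size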
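AMA1 (3D7) with his tag at 25 nM final met compounds first, then biotinylated RON2 peptide at 25 nM; detection used donor plus acceptor beads, 10 µg/mL apiece, read by AlphaScreen after 30 min at room temperature.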
Vaccinia mCherry – inhibitors of vaccinia virus infection (mCherry reporter signal); AID 720579; hit rate 0.63% among 310,000; Potency, µM (highest dose often 36.5 µM), inactives show at the top dose activity change, negative = inhibition, usual class: inhibitors; Vaccinia virus mCherry reporter infection, fluorescence; calls by dose curve; tested in A549 cells; note: nearly all actives have a fitted effect of over 35% in size
Pf growth 48h – P. falciparum growth inhibition at 48 hours (one generation); P. falciparum luciferase growth in erythrocytes, 48 h; Potency, µM (titrated, usually from 28.7 µM), for inactives: top-dose activity change, negative = inhibition, usual class: inhibitors; hit rate 5.9% among 310,000
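In quantitative HTS format, infected erythrocytes bearing luciferase-reporter parasites were treated for a single generation at 37 C. Luminescence after adding detection reagent served as the growth measure.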
VACV Venus inh – vaccinia inhibition (Venus reporter). Vaccinia virus Venus reporter expression, fluorescence. Potency, µM (doses to about 36.5 µM), for the others: at the top dose activity change, negative = inhibition, hits mostly inhibitors. hit rate 0.46% among 330,000; calls by dose curve; tested in A549 cells; note: nearly all actives have a fitted effect of over 30% in size
* marks the source's active call; other numbers are inactive results; i = inactive; u = inconclusive; x = not tested or not shown; [ ] = another dose, or the depositor's remark. Unless noted, calls come from the whole dose curve; as a rule, active = well fitted curve in the direction sought with a large enough effect; inconclusive = small, poorly fitted or top-dose-only effect, or another doubt; inactive = no such curve, though single readings can be large; an effect the other way counts as inactive or inconclusive. Unless noted, % is set by controls: 0 for no effect and ±100 for the full control effect; potency is the fitted concentration of half-maximal effect.

SMILES	Pf growth 96h	AMA1 RON2 block	Vaccinia mCherry	Pf growth 48h	VACV Venus inh
O=C(CSc1nc2ncccc2o1)Nc1cccc(C(F)(F)F)c1	x	x	-1.7%	x	-3.4%
Fc1ccc(CSc2ccc3nnc(-c4ccccn4)n3n2)cc1	3.29µM*	9.4%	-19.7%	3.7µM*	-16.0%
Cc1ccc(S(=O)(=O)N2CCN(c3nc(CN4CCCC4)nc4sc(C)c(C)c34)CC2)cc1	u	-1.1%	x	4.65µM*	x
CSc1ccc(S(=O)(=O)N2CCC(C(=O)NCc3ccccn3)CC2)cc1	11.7µM*	92.4%	-19.0%	-6.7%	9.1%
NC(=O)c1ccc(NC(=O)C#Cc2ccccc2)cc1	u	0.0%	7.08µM*	u	-28.8%
CC(C)=CC(=O)O[C@H]1[C@@H]2[C@H](C)C(=O)O[C@@H]2C[C@@H](C)[C@@H]2[C@@H](O)CC(=O)[C@]21C	23.8%	-22.2%	u	33.8%	u
CCN1CCN(c2nc3ccccc3n3cnnc23)CC1	22.0%	3.9%	x	22.4%	x
CN1CCC(=NNC(=O)CN(c2ccccc2)S(=O)(=O)c2ccccc2)CC1	17.8%	10.6%	-14.2%	14.1%	-7.3%
Cc1ccc(S(=O)(=O)N(C)CCCN(C)c2nc(-c3cccs3)nc3ccccc23)cc1	x	x	-7.7%	x	-21.6%
O=C(C[n+]1cccc(CNC(=O)c2ccc(OC(F)F)cc2)c1)Nc1ccc(SC(F)F)cc1	0.165µM*	0.4%	-24.8%	1.65µM*	-11.6%
O=S(=O)(/C=C/c1ccccc1)N1CCN(c2nc(-c3ccccc3)nc3ccccc23)CC1	11.7µM*	-1.8%	i	u	8.6%
O=C(Cn1c(=O)oc2ccc(Cl)cc21)NC1CCCCC1	9.28µM*	3.1%	x	-23.0%	x
COc1ccc2c(c1)CC(C(=O)NCCc1ccc(S(N)(=O)=O)cc1)CO2 (stereo not drawn)	x	x	-8.5%	x	-4.3%
Cc1cc2c(NC(=O)CCCC(=O)O)cccc2nn1	20.9%	-4.1%	-17.8%	6.2%	-15.0%
O=C(C#Cc1ccccc1)Nc1ccccc1F	9.28µM*	4.1%	x	-12.7%	x
Cc1ccc(Cn2c(C)c3cnn(CC(=O)NC4CCCC4)c(=O)c3c2C)cc1	9.28µM*	2.1%	u	1.3%	-15.9%
Cc1ccc(NC(=O)c2c(C)oc3ccc(O)c(CN(C)Cc4ccccc4)c23)c(C)c1	x	x	-23.3%	x	-22.2%
CCCCCCCCCn1c2c(c(=N)c3c1CCC3)CCCC2	27.4%	4.8%	u	u	u
CC12CCC(c3c(C(=O)O)nn(-c4ccccc4)c31)C2(C)C (stereo not drawn)	3.0%	35.6%	-2.6%	-6.2%	0.0%
CCOC(=O)c1[nH]c(C)c(CCC(=O)Nc2cccc(SC)c2)c1C	x	x	-16.4%	x	-18.9%
Cc1cc(C)cc(N(CC(=O)O)S(=O)(=O)c2c(C)noc2C)c1	x	-8.3%	i	8.7%	-6.1%
Cc1nc(N2CCN(S(=O)(=O)c3ccccc3)CC2)c2c3c(sc2n1)CC(C)CC3 (stereo not drawn)	10.4µM*	-13.4%	-1.2%	u	-0.5%
COc1cc(OC)c(C2=NOC(C(=O)Nc3c(C)nn(CC(=O)N4CCCC4)c3C)C2)cc1Cl (stereo not drawn)	5.86µM*	14.3%	-23.8%	-6.7%	-10.2%
O=C(NC1CCN(S(=O)(=O)c2ccc(F)cc2)CC1)c1ccc(F)cc1	11.7µM*	7.7%	x	20.3%	x
Cc1ccc(S(=O)(=O)Nc2ccc(-c3nc4cc(NS(=O)(=O)c5ccc(C)cc5)ccc4o3)cc2)cc1	4.15µM*	x	x	x	x
SMILES	Pf growth 96h	AMA1 RON2 block	Vaccinia mCherry	Pf growth 48h	VACV Venus inh
COc1ccccc1C(=O)Nc1ccc2[nH]ncc2c1	7.38µM*	-8.2%	-6.3%	5.2%	16.9%
CC(C)CCn1c(=O)c2ccccc2n2c(CN(C)Cc3ccccc3)nnc12	13.1µM*	-8.0%	-13.7%	u	-6.8%
COc1ccccc1C(=O)Nc1ccc(OCc2cc(=O)n3ccsc3n2)cc1	x	x	-11.2%	x	-16.7%
CSCCC(NS(=O)(=O)c1ccc(C)cc1)C(=O)N1CCN(C(c2ccccc2)c2ccccc2)CC1 (stereo not drawn)	6.57µM*	-0.4%	u	3.7µM*	-28.4%
Cc1ccc(C)c(S(=O)(=O)N2CCN(c3nc(-c4cccnc4)nc4ccccc34)CC2)c1	u	-1.5%	x	3.29µM*	x
Cc1ccc(NC(=O)CN2C(=O)COc3ccc(S(=O)(=O)Nc4ccccc4)cc32)c(C)c1	x	x	-19.9%	x	-3.0%
CC1CCN(c2nc3ccc(C(=O)NCc4ccccc4Cl)cc3s2)CC1	x	x	-15.0%	x	-8.1%
O=C1c2ccccc2S(=O)(=O)N1CC(O)COc1ccc(Br)cc1 (stereo not drawn)	244.4%	5.8%	x	-2.5%	x
COc1ccc(S(=O)(=O)N(CC(=O)NCc2ccccn2)c2ccc(Cl)cc2)cc1	31.9%	82.9%	-18.3%	10.4µM*	-14.7%
CSCCC(NS(=O)(=O)c1ccc2c(c1)oc(=O)n2C)C(=O)NC1CCC(C)CC1 (stereo not drawn)	-26.9%	-8.0%	i	13.1%	-11.1%
Cc1cc(-c2ccc(C)c(S(=O)(=O)N3CCN(c4cccc(C(F)(F)F)c4)CC3)c2)on1	x	x	-18.5%	x	-11.3%
Cc1ccc(S(=O)(=O)N2CCC(C(=O)NCc3ccccc3Cl)CC2)cc1	10.4µM*	0.0%	-17.6%	x	-10.6%
Cc1ccc(CC(=O)O/N=C(\N)Cc2ccc([N+](=O)[O-])cc2)cc1	-19.0%	-12.0%	-13.3%	4.3%	-16.1%
Cc1cc2ccccc2c[n+]1C	x	x	23.6%	x	-21.9%
CCCS(=O)(=O)N1CCC(C(=O)NCc2ccccc2Cl)CC1	10.4µM*	2.4%	x	24.2%	u
Cc1ccc2[nH]c(CCN(C)C)c(CN3CCOCC3)c2c1	2.33µM*	2.3%	x	13.1µM*	x
CCCCNC(=O)c1nc2ncc(Br)cn2n1	44.8%	-1.8%	x	28.3%	x
Cc1ccnc2cc(Cl)cc(Cl)c12	x	x	-10.5%	x	-6.9%
CC1(c2ccccc2)CC(C)(C)N(C(=O)CSc2nnc(N)s2)c2ccccc21 (stereo not drawn)	5.22µM*	15.4%	-17.6%	u	-27.1%
O=C(c1ccccc1)N1CCN(C2c3cccc4cccc(c34)C2NS(=O)(=O)c2ccccc2)CC1 (stereo not drawn)	4.15µM*	-11.4%	x	6.57µM*	x
Cc1nc2nc(C)n(CCN3CCOCC3)c(=O)c2c(-c2cccc([N+](=O)[O-])c2)c1C(=O)CCCCCCCCCCN1CCC(c2ccccc2)(c2ccccc2)CC1	x	u	u	x	10µM*
CC(=O)Nc1ccc(S(=O)(=O)Nc2cccc(-c3nc4cc(C)ccc4o3)c2)cc1	x	-1.3%	x	x	x
COc1ccc(N(CC(=O)NCc2ccco2)S(=O)(=O)c2ccc(C)cc2)cc1OC	13.4%	1.7%	-13.7%	-13.6%	-13.4%
CCOC(=O)c1cccc(NC(=O)CC2C(=O)N(c3ccc(C)cc3)C(=O)N2Cc2cccc(OC)c2)c1 (stereo not drawn)	x	x	-5.7%	x	-3.7%
Nc1nc2ccc(C(=O)N3CCCCC3)cc2s1	4.15µM*	19.9%	i	11.9%	-7.9%

Assay outcomes from PubChem.
